The results in this text go back to PubChem BioAssay (NCI).

Assay in all cases: NCI-60 one-dose screen, 48 h (100 = growth as untreated, 0 = no growth, -100 = all killed)
One experiment deals with SR leukemia. To be noted: 10 µM unless noted.
For another experiment, the system named is OVCAR-8 ovarian. To be noted: 10 µM unless noted.
The subject of the next experiment is OVCAR-5 ovarian. To be noted: 10 µM unless noted.
The next experiment deals with OVCAR-4 ovarian. To be noted: 10 µM.
A further experiment concerns SK-OV-3 ovarian. To be noted: 10 µM unless noted.
The next experiment relates to IGROV1 ovarian. To be noted: 10 µM unless noted.
In a further experiment the test system is OVCAR-3 ovarian. To be noted: 10 µM unless noted.
For the next experiment, the system named is T-47D breast. To be noted: 10 µM unless noted.
A further experiment relates to MDA-MB-435 melanoma. To be noted: 10 µM unless noted.
In a further experiment the test system is SW-620 colon. To be noted: 10 µM unless noted.
The subject of another experiment is MCF7 breast. To be noted: 10 µM unless noted.
In another experiment the test system is HCT-116 colon. To be noted: 10 µM unless noted.
A further experiment relates to HCC-2998 colon. To be noted: 10 µM unless noted.
The subject of the next experiment is KM12 colon. To be noted: 10 µM unless noted.
A further experiment has as its system HS 578T breast. To be noted: 10 µM unless noted.
The subject of a further experiment is NCI/ADR-RES ovarian. To be noted: 10 µM unless noted.
In a further experiment the test system is BT-549 breast. To be noted: 10 µM unless noted.
The test system of another experiment is RPMI-8226 leukemia. To be noted: 10 µM unless noted.

About 83,000 compounds went through this panel and 20% of them were active in at least one assay; those are over-represented in the sample as a whole.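 Step 1: grow cells in 96-well plates. Step 2: add test compound at a single concentration. Step 3: incubate 48 h. Step 4: record percent growth.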 Unmarked numbers belong to inactive results. Calls of active or inactive are those of the source. Rule for the calls: active = growth percent below 10; inactive = the rest.

For `Cc1ccc2c(c1)/C(=N\N=C/c1cn(C(C)C)c3ccccc13)C(=O)N2`, the growth in the experiment on SR leukemia was -9.77% (active); in the experiment with OVCAR-8 ovarian, 54.5%; in the experiment on OVCAR-5 ovarian, 70.2%; in the experiment with OVCAR-4 ovarian it was 37.7%; in the experiment on SK-OV-3 ovarian it was 89.2%; with IGROV1 ovarian, 48.1%. The growth in the experiment on OVCAR-3 ovarian was -2.36% (active); in the experiment on T-47D breast, 24.9%; in the experiment with MDA-MB-435 melanoma, 18.8%; in the experiment on SW-620 colon, 46.4%; in the experiment with MCF7 breast, 8.52% (active); in the experiment with HCT-116 colon, 28.1%. Also, the growth is 49.4% in the experiment with HCC-2998 colon and 73.7% in the experiment on KM12 colon.
With `O=C(Nc1ccc(Nc2ccncc2)cc1)c1ccc([N+](=O)[O-])cc1`, the growth with SR leukemia is -45.3% (active); in the experiment with OVCAR-8 ovarian, 61%; in the experiment with OVCAR-5 ovarian, 101%; in the experiment with OVCAR-4 ovarian, 67.3%; with SK-OV-3 ovarian, 88.6%; in the experiment with IGROV1 ovarian it was 85.4%. In addition, the growth in the experiment on OVCAR-3 ovarian was 60.4%; in the experiment with HS 578T breast, 95.4%; with NCI/ADR-RES ovarian, 92%; in the experiment on T-47D breast, 29.7%; in the experiment with MDA-MB-435 melanoma, 79.5%; in the experiment with SW-620 colon, 30.5%. The growth in the experiment on MCF7 breast is 51.6%; in the experiment on HCT-116 colon it was 27.3%; with HCC-2998 colon, 66.7%; in the experiment on KM12 colon, 79.5%.
In the case of `O=S(=O)(c1ccc(N/N=C\c2ccccc2Cl)cc1)c1ccc(N/N=C/c2ccccc2Cl)cc1`, the growth in the experiment with SR leukemia is 88.5%; with OVCAR-8 ovarian, 86.5%; with OVCAR-5 ovarian, 82.6%; in the experiment with OVCAR-4 ovarian it was 84.1%; with SK-OV-3 ovarian, 98%; with IGROV1 ovarian it was 73.8%. Further, the growth in the experiment with HS 578T breast was 83%; in the experiment with T-47D breast, 76.3%; in the experiment on MDA-MB-435 melanoma, 86.9%; in the experiment with SW-620 colon, 87.6%; with MCF7 breast, 68%; in the experiment with HCT-116 colon, 80.8%. The growth was 103% with HCC-2998 colon and 69.9% in the experiment on KM12 colon.
With `O=C(Nc1cccnc1)c1ccc2ccc3ccc(C(=O)Nc4cccnc4)nc3c2n1`, the growth was 42.6% with SR leukemia; 22.6% in the experiment with OVCAR-8 ovarian; 36.9% with OVCAR-5 ovarian; 47.6% in the experiment on SK-OV-3 ovarian; 23.3% with OVCAR-3 ovarian; 79.8% with NCI/ADR-RES ovarian. The growth was 37.2% with T-47D breast; 34.7% with BT-549 breast; 24.9% in the experiment on MDA-MB-435 melanoma; 11% in the experiment on SW-620 colon; 28.9% in the experiment on MCF7 breast; 4.76% (active) in the experiment on HCT-116 colon. Also, the growth with HCC-2998 colon was 3.41% (active); in the experiment on KM12 colon, 5.81% (active).
Take `C=C(CN=[N+]=[N-])[C@@H]1CC[C@]2(C)[C@H](CC[C@@H]3[C@H]4[C@H]5OC(=O)[C@@]4(CCC5(C)C)CC[C@]32C)[C@@]1(C)CCC#N`: the growth was 64% [100 µM] in the experiment with SR leukemia; 92.2% [100 µM] in the experiment on OVCAR-8 ovarian; 98.3% [100 µM] with OVCAR-5 ovarian; 75.4% [100 µM] with SK-OV-3 ovarian; 106% [100 µM] in the experiment on IGROV1 ovarian; 82.5% [100 µM] with OVCAR-3 ovarian. In addition, the growth was 88.5% [100 µM] in the experiment with HS 578T breast; 55.6% [100 µM] in the experiment on T-47D breast; 78.7% [100 µM] in the experiment with BT-549 breast; 76.3% [100 µM] with MDA-MB-435 melanoma; 87.3% [100 µM] in the experiment with SW-620 colon; 64.5% [100 µM] in the experiment on MCF7 breast. In addition, the growth in the experiment on HCT-116 colon is 47.3% [100 µM]; in the experiment on HCC-2998 colon, 89.3% [100 µM]; in the experiment with KM12 colon, 81.7% [100 µM].
Regarding `C=CCCC1(C)NC(=O)NC1=O` (centres undefined), the growth is 94.4% in the experiment with SR leukemia; 102% in the experiment on OVCAR-8 ovarian; 102% in the experiment on OVCAR-5 ovarian; 99.4% with OVCAR-4 ovarian; 94.6% in the experiment with SK-OV-3 ovarian; 115% in the experiment with IGROV1 ovarian. Besides, the growth was 106% in the experiment with OVCAR-3 ovarian; 105% in the experiment with HS 578T breast; 103% in the experiment with NCI/ADR-RES ovarian; 100% in the experiment with BT-549 breast; 99.4% with MDA-MB-435 melanoma; 102% in the experiment on SW-620 colon. In addition, the growth with MCF7 breast was 92.4%; in the experiment on HCT-116 colon it was 96.6%; with HCC-2998 colon, 104%.
For the compound `Nc1cc(Cl)cc2cccnc12`, the growth in the experiment on SR leukemia was 94%; with OVCAR-8 ovarian it was 111%; in the experiment on OVCAR-5 ovarian, 101%; with OVCAR-4 ovarian, 117%; in the experiment with SK-OV-3 ovarian, 95%; in the experiment with IGROV1 ovarian, 126%. Moreover, the growth was 119% in the experiment with OVCAR-3 ovarian; 114% in the experiment with HS 578T breast; 101% in the experiment with NCI/ADR-RES ovarian; 112% in the experiment on T-47D breast; 106% in the experiment on MDA-MB-435 melanoma; 102% with SW-620 colon. Also, the growth was 95.2% in the experiment with MCF7 breast, 109% in the experiment on HCT-116 colon, 93.5% in the experiment on HCC-2998 colon and 101% with KM12 colon.
For `COc1cc2c(c(Br)c1N)-c1cc(Br)c(N)cc1C2=O`, the growth with RPMI-8226 leukemia is 85.9%; in the experiment on OVCAR-8 ovarian, 29.1%; in the experiment with OVCAR-5 ovarian, 16.3%; with OVCAR-4 ovarian it was 22.2%; in the experiment on SK-OV-3 ovarian, 74.5%; in the experiment on IGROV1 ovarian, 31.9%. In addition, the growth in the experiment on OVCAR-3 ovarian was 83.4%; with HS 578T breast it was 38.1%; with NCI/ADR-RES ovarian, 47.8%; in the experiment on T-47D breast, 18.4%; in the experiment with BT-549 breast it was 77.9%; in the experiment with HCT-116 colon it was 62.9%. For the same compound, the growth is 52.1% with HCC-2998 colon and 66.6% in the experiment with KM12 colon.
As for `COc1ccc(-c2cc(-c3ccc(Cl)cc3)nc(NCCCCNc3ccnc4cc(Cl)ccc34)n2)cc1`, the growth is 9.44% (active) in the experiment on SR leukemia; -23.3% (active) in the experiment on OVCAR-8 ovarian; 96.2% in the experiment on OVCAR-5 ovarian; 73.3% in the experiment on OVCAR-4 ovarian; 60.8% in the experiment with IGROV1 ovarian; 96% with OVCAR-3 ovarian. Further, the growth in the experiment on HS 578T breast is 81.5%; with NCI/ADR-RES ovarian it was 72.2%; in the experiment with T-47D breast it was 78.1%; with BT-549 breast, 85.5%; in the experiment with MDA-MB-435 melanoma, 93.8%; in the experiment on SW-620 colon, -61.8% (active). In addition, the growth was -69.3% (active) in the experiment on MCF7 breast, 23.4% with HCT-116 colon, 26.1% with HCC-2998 colon and 76.2% in the experiment with KM12 colon.
